Only some compounds are listed: those with a hit (about 5.2% of all), similar ones and a draw of the others.
Tau fibril ThT: qHTS for Inhibitors of Tau Fibril Formation, Thioflavin T Binding | AID 1460, 2008 | Microtubule-associated protein tau (Homo sapiens), P10636 | recombinant tau K18 P301L, heparin-induced fibrillization, ThT fluorescence | Potency, µM (top dose mostly 57.4 µM), actives largely listed as inhibitors | hit rate 2.1% among 270,000; note: nearly all actives have a fitted effect of over 55% in size
Target sequence (P10636 561-689 P618L limits assumed): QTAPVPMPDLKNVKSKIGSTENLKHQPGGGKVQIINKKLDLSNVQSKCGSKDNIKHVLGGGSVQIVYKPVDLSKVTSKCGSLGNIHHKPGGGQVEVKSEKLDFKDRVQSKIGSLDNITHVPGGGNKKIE
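K18 P301L tau (15 uM + 0.24 uM Alexa 594-tagged), heparin 20 uM, NaOAc pH 7, 6 h 37 C; ThT 30 uM, 1 h RT, ex 450/em 510 nm.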
Coupling enz: qHTS Assay for Inhibitors of Fructose-1,6-bisphosphate Aldolase from Giardia Lamblia: Coupling assay counterscreen. activity change, negative = inhibition, % at 58.2 µM, hits read low. AID 2472, 2010. hit rate 0.67% among 290,000. coupling enzyme system counterscreen, AmpLite Red fluorescence; in the data active = activity change below about -30%
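Final compound at 57.5 uM, incubated 10 min at RT with coupling enzyme reagent (glyceraldehyde-3-phosphate), then 20 min with substrate and AmpLite Red detection. Fluorescence read at 525/598 nm; tests interference with the coupling assay, not aldolase inhibition.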
Tau fluor counter: Counterscreen qHTS for Inhibitors of Tau Fibril Formation, Fluorescence Polarization | tau K18 P301L Alexa594 fluorescence, heparin fibrillization | Potency, µM (doses to about 57.7 µM) | hit rate 0.93% among 280,000; note: nearly all actives have a fitted effect of over 55% in size
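Human tau K18 P301L (15 uM unlabeled, 0.24 uM Alexa 594-labeled) in 100 mM sodium acetate pH 7 with 20 uM heparin, 6 hr at 37 C. ThT 30 uM added, 1 hr ambient; Alexa 594 FP and total fluorescence read at 555/632 nm.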
Sfp PPTase inh: qHTS Assay for Inhibitors of Bacillus subtilis Sfp phosphopantetheinyl transferase (PPTase); 4'-phosphopantetheinyl transferase ffp (Bacillus subtilis), Q9F4F7; Biochemical Sfp PPTase activity, qHTS; Potency, µM, usual class: inhibitors; hit rate 3.5% among 310,000; AID 1490, 2009;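 note: the enzyme is Sfp with the accession as filed and its product quenches rhodamine fluorescence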
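Sfp 15 nM + cpd, 15 min RT; start w/ rhodamine-CoA 5 uM, BHQ-2-YbbR 12.5 uM (final); 50 mM Hepes pH 7.6, 10 mM MgCl2, 0.01% NP-40, 0.01% BSA; read 525/598 nm at 0 and 30 min.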
Tau FP inhib: qHTS for Inhibitors of Tau Fibril Formation, Fluorescence Polarization; Microtubule-associated protein tau (Homo sapiens), P10636; K18 P301L tau heparin fibrillization, Alexa594 FP, 6 h; Potency, µM (series often up to 57.7 µM), actives largely listed as inhibitors; hit rate 0.39% among 280,000; note: nearly all actives have a fitted effect of over 55% in size
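Recombinant K18 P301L […], labeled with Alexa 594 at 0.24 uM over 15 uM unlabeled; heparin inducer 20 uM final; 37 C, 6 hr; FP endpoint.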
Hits are given with their value; . = inactive; ? = inconclusive; / = no result given; [ ] = remark or other dose. Unless noted, calls come from the whole dose curve; as a rule, active = well fitted curve in the direction sought with a large enough effect; inconclusive = small, poorly fitted or top-dose-only effect, or another doubt; inactive = no such curve, though single readings can be large; an effect the other way counts as inactive or inconclusive.

SMILES	Tau fibril ThT	Coupling enz	Tau fluor counter	Sfp PPTase inh	Tau FP inhib
Cc1cccc(C(=O)NCC(c2ccc3c(c2)OCO3)N2CCOCC2)c1 (stereo not drawn)	.	/	.	/	.
CN=C1S/C(=C\c2ccc(N3CCOCC3)c(F)c2)C(=O)N1C	?	.	.	.	.
Oc1c(Cl)cc(Cl)c2cccnc12	?	.	.	.	.
N#Cc1ccc(CS(=O)(=O)c2nnnn2-c2ccccc2)cc1	?	.	.	.	?
Cc1ccc(NC(=O)CCC(=O)NNC(=S)Nc2ccc(F)cc2)c(C)c1	/	.	/	.	/
O=C(CSc1oc(-c2cccs2)nc1S(=O)(=O)c1ccccc1)NC1CCCCC1	?	.	?	40µM	.
CCCCOc1ccc(N=Cc2cccs2)cc1	.	.	.	.	.
Cc1[nH]c2ccccc2c1C(=O)CSC(=S)N1CCCCC1	?	.	22.4µM[quencher]	.	39.8µM
Cc1ccc2nc(-c3ccsc3)c(Nc3ccc(Cl)cc3)n2c1	.	/	.	/	.
O=C1C(C=Nc2ccccc2O)=C(O)c2ccccc21	?	.	.	.	.
Cc1ccc2cc(C(c3nnnn3Cc3ccccc3)N3CCc4ccccc43)c(=O)[nH]c2c1 (stereo not drawn)	?	.	.	.	.
O=C(NCCn1cc(SCc2ccccc2)c2ccccc21)c1c(F)cccc1F	?	.	?	.	.
O=C(Nc1ccc(F)cc1)C1CCN(S(=O)(=O)c2ccc3c(c2)CCCN3C(=O)C2CCC2)CC1	.	/	?	/	.
Cc1cccc(Nc2ccc3nonc3c2[N+](=O)[O-])c1C	/	.	/	.	/
COc1ccccc1CNC(=S)Nc1ccc2nc(N3CCN(C)CC3)cc(C)c2c1	?	.	20µM[quencher]	56µM	?
COc1cccc(CNC(=O)CCc2c(C)nc3c(c2C)c(=O)n(C)c(=O)n3C)c1	.	/	.	/	.
O=C(Nc1ccc(OCC(=O)N2CCOCC2)cc1)Nc1cccc(Cl)c1	.	.	?	.	.
CCc1cnc2c(c1SCCC(C)C)c(=O)n(C)c(=O)n2C	.	/	.	/	.
Cn1c(=O)c2c(nc(SCc3cccnc3)n2Cc2ccccc2)n(C)c1=O	.	.	.	79µM	.
Cc1ccc2cc(C(c3nnnn3C3CCCC3)N3CCN(c4ccc(F)cc4)CC3)c(=O)[nH]c2c1 (stereo not drawn)	?	.	.	35µM	.
COC1=C(OC)C(=O)c2ccccc2C1=O	13µM	/	.	/	?
COc1cc(/C=C/c2ccc3cccc(OC)c3n2)c(O)c([N+](=O)[O-])c1	1µM	.	?	.	.
O=C1c2ccccc2-c2onc3ccc(NCCCn4ccnc4)c1c23	11.2µM	.	?	.	20µM
CC1CCC2C(=O)N3C(CCC(C)C3c3ccc(-c4ccco4)cc3)C(=O)N2C1c1ccc(-c2ccco2)cc1 (stereo not drawn)	.[11.5 µM]	.	.[11.6 µM]	?	.[11.6 µM]
O=C1CCC[C@@H]2CC(NCc3ccc(Cl)c(Cl)c3)C[C@@H]3CCN1[C@H]23 (stereo partly drawn)	.	.	.	.	.
SMILES	Tau fibril ThT	Coupling enz	Tau fluor counter	Sfp PPTase inh	Tau FP inhib
CCc1nnc(N/N=C/c2ccccc2F)n1N	.	.	.	50.1µM	.
N#C/C(=C\c1ccc(C#N)cc1)C(=O)c1ccccc1	.	.	.	50µM	.
C/C=C\C=C/C(=O)Nc1cccc(C2=NOC3(C2)C[C@@H](C(N)=O)N(C(=O)[C@H]2CCC(=O)N2)C3)c1 (stereo partly drawn)	.	.	.	35µM	.
COc1ccc(NC(=S)N/N=C2\CC(C)(C)Oc3ccc(O)cc32)cc1	?	.	28µM[quencher]	.	.
O=[N+]([O-])c1ccc(Oc2cccc3cccnc23)c(Cl)c1	/	-37.2	/	.	/
Cc1cc2oc(C(=O)Nc3sc4c(c3C(=O)NCC3CCCO3)CCC4)cc(=O)c2cc1C (stereo not drawn)	?	/	.	/	.
CCCC[n+]1ccc(-c2nc3ccc([N+](=O)[O-])cc3[nH]2)cc1	.	.	.	.	.
O=C(c1ccc2c(c1)OCCO2)N(Cc1cccnc1)c1nc2c(F)cc(F)cc2s1	.	/	.	/	.
Cc1ccc(N2CCN(c3ccc(NC(=O)CCC(=O)O)cc3)CC2)cc1	?	.	.	.	.
O=c1c2c(-c3ccccc3)csc2ncn1/N=C/c1ccc(O)c([N+](=O)[O-])c1	?	.	.	.	.
COc1ccc(OC)c2c1C(=O)C(Cl)=C(Cl)C2=O	4.5µM	-45	?	0.5µM	18µM
Nc1nc(C2CC2)c(Sc2sc(N)nc2C2CC2)s1	18µM	.	?	.	.
NC(=O)c1ccc(-c2ccc(Br)cc2)o1	.	.	.	.	.
Nc1nn(-c2ccccc2)nc1C(=O)OCc1ccccc1Br	.	/	?	/	?
O=C(CN1C(=O)COc2ccc(S(=O)(=O)N3CCCCCC3)cc21)Nc1cccc(Cl)c1	.	/	?	/	?
Cc1cccc(C2NC(=O)c3c(sc(C)c3C)N2)c1O (stereo not drawn)	16µM	.	.	89µM	.
Cc1ccc(OCCCCn2ccnc2)c([N+](=O)[O-])c1	.	.	.	56.2µM	.
COc1cccc(N2CCN(c3ncnc4c3[nH]c3ccc(F)cc34)CC2C)c1 (stereo not drawn)	?	.	18µM[quencher]	.	?
CC1=C(CC(=O)c2ccc(Cl)cc2)C(=O)c2ccccc2C1=O	?	-40	?	45µM	?
Cc1[nH]c2ccccc2c1/C=N/Nc1nc(Nc2ccc(F)cc2)nc(N2CCOCC2)n1	28µM	.	32µM[quencher]	.	?
CC1S/C(=N/N=C/c2ccco2)N(Cc2ccccc2)C1=O (stereo not drawn)	.	.	.	32µM	.
COc1ccc2c(c1OC)CN(C)CCc1cc3c(cc1C(O)C2)OCO3 (stereo not drawn)	.	.	.	.	.
CCc1ccc(NC(=O)Cn2ccn(-c3ccc(C)c(C)c3)c(=O)c2=O)cc1	?	/	.	/	.
CCOC(=O)C1=C(C)N=c2s/c(=C/c3ccc(OCC(=O)O)cc3)c(=O)n2C1c1ccc(F)cc1 (stereo not drawn)	/	.	/	79µM	/
COc1cc(C)ccc1OCCSc1nc2ccc(NC(=O)c3cccs3)cc2s1	.	/	5µM[quencher]	/	10µM
SMILES	Tau fibril ThT	Coupling enz	Tau fluor counter	Sfp PPTase inh	Tau FP inhib
NC(=O)c1cc(N2C(=O)C=CC2=O)ccc1Cl	?	.	.	8.9µM	.
Sc1oc(-c2ccccc2)cc1C=Nc1ccccc1	8.9µM	.	18µM[quencher]	.	.
CC(CNC(=O)c1cncc(O)c1)NC(=O)c1cncc(O)c1 (stereo not drawn)	.	.	.	79µM	.
C/C(=N\Nc1nc2ccccc2[nH]1)c1cc2ccccc2o1	14.1µM	.	?	?	?
CCOC(=O)CCn1c(=O)c2cccn2c2cccnc21	.	/	.	/	.
Cc1ccsc1/C=C/c1ccc2ccccc2n1	?	.	.	.	.
CCN1CCN(c2oc(/C=C/c3cc(OC)c(OC)c(OC)c3)nc2C#N)CC1	.	/	.	/	.
